# The panel holds about 83,000 compounds, 20% with a hit somewhere; the sample as a whole holds those more often.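 Plates (96-well) were seeded with cells, treated with compound at one concentration, and incubated for 48 hours before percent growth was determined.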 A number with no mark means an inactive call. Calls of active or inactive are those of the source. Rule for the calls: active = growth percent below 10; inactive = the rest.
# Tests used:
# Assay in all cases: NCI-60 one-dose screen, 48 h (100 = growth as untreated, 0 = no growth, -100 = all killed)
# Conditions in all cases: 10 µM unless noted
# [1] = test system: T-47D breast
# [2] = test system: BT-549 breast
# [3] = test system: MDA-MB-435 melanoma
# [4] = test system: SW-620 colon
# [5] = test system: MCF7 breast
# [6] = test system: HCT-116 colon
# [7] = test system: KM12 colon
# [8] = test system: HCC-2998 colon
Compound,growth [1],growth [2],growth [3],growth [4],growth [5],growth [6],growth [7],growth [8]
O=C1CCCCC=C1C[N+](=O)[O-],70.3%,97.2%,92.9%,39.6%,84.4%,62.5%,105%,–
O=c1oc2c([nH]c3ccc4ccccc4c32)c2ccccc12,77.5%,104%,105%,98.3%,73.7%,102%,106%,–
COc1cc(OC)cc(-c2n[nH]nc2-c2ccc3c(c2)OCO3)c1,55.4%,51.2%,-82.8% (active),30.8%,24.3%,15.7%,25.1%,31.9%
Clc1ccc(-c2nc(-c3ccco3)cn3ccnc23)cc1,40.2%,84.5%,78.6%,72.7%,27.2%,–,48.7%,58.2%
COc1ccc(OC)c(NC(=O)c2cc(S(=O)(=O)N3CCc4ccccc43)ccc2OC)c1,93.4%,104%,96.1%,96.7%,113%,72.2%,111%,–
C/C1=C\CCC2(C)OC2CC2CCC(C)(O)C(CC1)C2(C)C (configuration not stated),91.7%,49.8%,110%,97.1%,102%,98.6%,108%,–
Nc1nc(Cl)c2c(ncn2Cc2ccc(CCl)cc2)n1,90.2%,6.29% (active),95.5%,93.3%,72.5%,94.2%,94.3%,–
CC(C)CCC[C@@H](C)[C@H]1CC[C@H]2[C@@H]3CC[C@H]4C/C(=N/O)CC[C@]4(C)[C@H]3CC[C@]12C,103%,108%,103%,97.9%,103%,109%,108%,86.3%
O=c1[nH]c2ccccc2cc1-c1nnc(Cc2ccccc2)o1,42.2%,48.9%,52.9%,45%,–,7.52% (active),77.8%,78.9%
C/C(=N\NC(=O)CC#N)c1cc2cc(Cl)ccc2o1,78.4%,125%,106%,102%,72.2%,107%,98.9%,–
COc1cc(CNC(=O)CSc2nc3ccccc3c(=O)n2Cc2cc(OC)c(OC)c(OC)c2)cc(OC)c1OC,89.7%,104%,103%,109%,92.7%,97.5%,102%,–
CCCCNc1nnc(-c2cc(-c3cc4ccccc4o3)nn2-c2ccccc2)o1,76.7%,96.7%,101%,103%,73.8%,89.4%,103%,–
Cc1ccc(S(=O)(=O)N2CCC(C(=O)Nc3ccc(F)cc3F)CC2)cc1,88.8%,96.9%,95%,103%,93.2%,101%,109%,–
CCCCNC(=O)NS(=O)(=O)c1ccc(N2N=C(c3ccc(C)cc3C)CC2c2ccc(OC)cc2)cc1 (configuration not stated),75%,49.9%,9.96% (active),75.9%,–,51.6%,48%,58.6%
CCO/C=N/NC(=O)c1ccncc1,106%,114%,110%,104%,101%,105%,106%,113%
NC(=O)c1cccc(N2Cc3ccccc3OC3=C2C(=O)c2c(O)ccc(O)c2C3=O)c1,-36.9% (active),-56.8% (active),-27.3% (active),-66.6% (active),-22.3% (active),-69.1% (active),-48.9% (active),-21.1% (active)
Nc1nc(-c2cc3ccccc3o2)cc(=O)c(=O)[nH]1,104%,106%,105%,102%,91%,110%,105%,–
COc1cccc(-c2nc3sccn3c2-c2ccnc(NCCCNS(=O)(=O)c3ccc(F)cc3)n2)c1,-8.19% (active),29.6%,25.2%,58.4%,39.9%,19.9%,22.1%,82.4%

Compound,growth [1],growth [2],growth [3],growth [4],growth [5],growth [6],growth [7],growth [8]
Clc1nc(Cl)c2ncn(C/C=C/Cn3cnc4c(Cl)nc(Cl)nc43)c2n1,38.2%,-33.3% (active),98.3%,45%,38.3%,33.3%,78.7%,–
O=C1CCCCN1CCCCC#Cc1ccccc1C#Cc1ccc([N+](=O)[O-])cc1,49.4%,65.9%,45.5%,27.3%,49.6%,23.1%,27.2%,67.2%
CCCCCCc1nc2c(c(C)nn2-c2ccccc2)c2c1CCCCC2,92.2%,113%,116%,101%,107%,–,108%,106%
CN(C)C1CCC(NC2=CC(=O)C=CC2=O)CC1 (configuration not stated),110%,114%,114%,117%,97.9%,5.98% (active),108%,126%
OC1CC2c3ccccc3C1c1ccccc12 (configuration not stated),111%,108%,107%,108%,98.8%,103%,107%,108%
COc1cc(C(=O)CCCl)ccc1O,94.7%,112%,103%,103%,80.2%,100%,97.1%,103%
COc1cc(OC)c(C(=O)/C=C/c2cccc(C#N)c2)c(OC)c1,4.14% (active),-3.25% (active),7.3% (active),–,15%,2.91% (active),6.41% (active),14.4%
COC(=O)CCCCN=Cc1c(O)c(O)c(C(C)C)c2cc(C)c(-c3c(C)cc4c(C(C)C)c(O)c(O)c(C=NCCCCC(=O)OC)c4c3O)c(O)c12,24.9%,28.2%,25.7%,17%,–,14.9%,16.1%,29.7%
COc1cc(OC)c(C(=O)/C=C/c2ccc(C(F)(F)F)cc2)c(OC)c1,26.6%,-3.68% (active),23.8%,9.97% (active),–,20.4%,36.6%,85%
COc1cc2nc(Cl)nc(NCCO)c2cc1OC,101%,112%,106%,–,100%,113%,–,102%
COc1ccc(C2CC(c3cccs3)=NN2c2ccc(S(=O)(=O)NC(=O)Nc3ccc(C)cc3)cc2)cc1 (configuration not stated),78.8%,74.2%,61.9%,–,97.1%,85.1%,97.4%,109%
COC1=CC(c2ccc[nH]2)=N/C1=C\c1[nH]c(C)c(C(=O)CCCCC(=O)Nc2ccccc2)c1C,63.9%,13.9%,17%,–,-85.7% (active),-100% (active),-3.11% (active),55.6%
Cc1cccc2cc(/C=C/C(=O)/C=C/c3ccc(Cl)cc3)c(=O)[nH]c12,41.6%,7.28% (active),-32.7% (active),8.48% (active),–,-52.7% (active),8.42% (active),-4.78% (active)
O=S(=O)(NCCCNc1cc(-c2cn(-c3ccccc3)nc2-c2cccc(O)c2)ccn1)c1ccc(Br)cc1,12.5%,7.68% (active),9.98% (active),–,7.31% (active),9.44% (active),7.88% (active),-62.4% (active)
O=[N+]([O-])c1cc(S(=O)(=O)OCC2CO2)ccc1Cl (configuration not stated),77.1%,91.3%,97.7%,41.2%,–,54%,82.6%,107%
Nc1cccc2c1CN(C1CCC(=O)NC1=O)C2=O (configuration not stated),97.5%,105%,101%,95.6%,–,114%,98.1%,–
CCNCc1ccncc1,96.9%,114%,95.6%,100%,–,104%,106%,99.5%

# From PubChem BioAssay (NCI)
